Measured values published in PubChem BioAssay (NCATS).
Inconclusive results are not listed. Active and inactive are the calls of the source. Calls follow the shape of the dose curve; as a rule, active = well fitted inhibition curve with a large enough effect; inconclusive = small, poorly fitted or top-dose-only effect; inactive = no such curve, though single readings can be large or run the other way.

Each molecule was assayed against Retinal dehydrogenase 2 (Homo sapiens) (UniProt O94788) (assay: qHTS for Inhibitors of the Aldehyde Dehydrogenase Family (ALDH1A2) Confirmation screens (AID 2061314; also: nearly all actives have a fitted effect of over 65% in size)). Conditions: ALDH1A2 enzyme inhibition qHTS confirmation; series mostly up to 45.9 µM; activity, negative = inhibition: at the top concentration.
% is scaled to controls: 0 for no effect and ±100 for the full control effect.

activity, negative = inhibition, inactive:
CNC(=O)c1cc(C2CC2)nc2onc(C3CCCN3C(=O)c3cccc(Cl)c3)c12 (stereo not given) -23.6%
Cc1cccc(-c2nc3c(cnn3-c3ccccc3)c(=O)n2-c2ccc(Br)cc2)c1 -14.4%
CCc1ccc(N(CC)C(=O)c2cn(C)c(=O)c3cc(OC)c(OC)cc23)cc1 -2.63%
Cc1nn2c(=O)cc(COC(=O)c3ccc(F)cc3)nc2s1 -3.77%
COCCn1c(SCc2ccccc2F)nc2c([nH]c3ccccc32)c1=O -23.4%
O=C(O)C1(Oc2ccc(Cl)cc2)CCN(c2cnccn2)CC1 2.05%
CCOc1ccc(N(C)S(=O)(=O)c2cc(-c3cc(C)no3)ccc2OC)cc1 -25.7%
CCCc1cnc2c(c1SCC(=O)N(C)c1ccccc1)c(=O)n(C)c(=O)n2C -14.3%
COc1ccc(CC(=O)N2CCC3(CC2)CN([S+](=O)([O-])c2ccccc2)CCO3)cc1 -0.823%
Cc1oc2ncnc(N3CCOCC3)c2c1C(=O)NCc1ccc(Cl)cc1 -9.13%
Cc1ccc(S(=O)(=O)N2CCCC(Cn3cnc4cccnc43)C2)cc1C (stereo not given) -6.76%
CNC(=O)[C@H]1C[C@H](Oc2cccnc2)CN1C(=O)Cc1ccccc1 1.6%
CCCCOc1ccc(C(=O)N(Cc2ccc(N(C)C)cc2)Cc2ccco2)cc1 -49%
COc1ccc(S(=O)(=O)c2c(C(=O)c3ccc(C)c(C)c3)cnc3ccc(C)cc23)cc1 -9.88%
COCCNC(=O)CCSc1nc(-c2ccc(OC)cc2)cc(C(F)(F)F)n1 -22.7%
CNC(=O)c1cc(C)nc2onc(C3CCCN3C(=O)c3ccccc3)c12 (stereo not given) -4.51%
COc1cc2nc(NC(=O)c3ccc(S(=O)(=O)N4CCOCC4)cc3)sc2cc1OC -23.7%
COC(=O)c1cc(C)nc2c1c(=O)nc(SCc1ccccc1C)n2C1CC1 -0.142%
CC(C)OCCCNC(=O)CN1C(=O)COc2ccc(S(=O)(=O)N3CCOCC3)cc21 -15%
COc1ccc(S(=O)(=O)NCC(c2ccco2)N2CCOCC2)cc1C (stereo not given) -11.5%
N#Cc1cc2c(=O)n3ccccc3nc2n(-c2nnc(SCc3ccc(F)cc3)s2)c1=O -28.4%
Cc1ccc(S(=O)(=O)N2CCC(C(=O)Nc3ccc(Oc4ccccc4)cc3)CC2)cc1 -10%
COC(=O)c1ccccc1NC(=O)CSc1nc(-c2ccccc2)cc(C(F)(F)F)n1 -10%
COC(=O)c1cc(C)nc2c1c(=O)nc(SCc1cccc(C)c1)n2C1CC1 -20.4%
COc1cccc(-c2cccc(C(=O)N3CCN([S+](=O)([O-])c4ccccc4)CC3)c2)c1 -25.2%
CCc1nn2c(=O)c(S(=O)(=O)Nc3ccc(Br)cc3F)c(C)nc2s1 -11.6%
O=C(Nc1ccc(O)cc1)c1cccc(S(=O)(=O)N2CCOCC2)c1 -3.2%
CC(C)NS(=O)(=O)c1ccc(OCC(=O)N2CCN(c3cccc(Cl)c3)CC2)cc1 -40%
CC(C)OCCCn1c(SCc2ccccc2Cl)nc2c(sc3ccccc32)c1=O -19.6%
CCN(C(=O)c1sc2nc3n(c(=O)c2c1C)CCCCC3)c1ccccc1F -11.9%
COc1ccc(-c2ccc(C(=O)Nc3cccc(C(F)(F)F)c3)cc2)nn1 -12.4%
Cc1cccc(NC(=O)CSc2nc3ccccc3nc2N2CCOCC2)c1C -14%
COc1ccc(CN2CC(O)CN([S+](=O)([O-])c3ccc(F)cc3)CC2=O)cc1 (stereo not given) -22.2%
O=C(NCCOc1ccccc1)[C@@H]1C[C@@H](c2ccc(F)cc2)N([S+](=O)([O-])c2ccccc2)C1 -9.76%

outcome, inactive:
Cc1nc2c(c(C)c1CCC(=O)Nc1ccc(F)cc1)c(=O)n(C)c(=O)n2C
O=S(=O)(NCCn1cc(-c2cncnc2)nn1)c1ccc(Cl)cc1 inactive; activator
CCC(=O)N(C1CCOCC1)C1CCN(S(=O)(=O)c2ccc(C(F)(F)F)cc2)CC1
COc1ccc(-c2nnc(SCC(=O)Nc3cccc(C(F)(F)F)c3)nc2-c2ccc(OC)cc2)cc1
CCN(CC)CCNC(=O)CN1C(=O)COc2ccc(S(=O)(=O)N3CCOCC3)cc21
COc1cccc(-c2ccc(C(=O)N3CCC(N[S+](=O)([O-])CCC(F)(F)F)CC3)cc2)c1
